Common to all, as to details: treatment time: 24 h
Assay [1] deals with WPMY1-CANX-COX4. The assay is described as follows: lowest phenotypically active concentration; higher = less potent. The essentials: (§1)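 Four wells per concentration (0.3, 1, 3 or 9 µM) were treated for 24 h in each of fifteen gene-edited reporter lines from A549, HepG2 and WPMY1 cells, then imaged live. After normalising live-cell features to solvent control wells, deviation was defined as ≥3 of 4 wells lying past the 95th percentile of control Euclidean distances. Reproducibility was defined as a median replicate Pearson correlation above the 95th percentile of non-replicates. Both had to hold for phenotypic activity.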

Assay [2] has as its system WPMY1-TUBA1B-RELA. Described as above. The gist of the method:
as §1

The next assay has as its system A549-ACTB-RAB5A. The assay is described as follows: phenotypically active (imaging signature differs from DMSO and reproducible) at any of 0.3-9 uM (binary (1 = active, 0 = inactive)); higher = active. The gist of the method: as §1
The subject of the next assay is A549-CANX-COX4. Described as above. The gist of the method:
as §1

A further assay relates to A549-GM130-SQSTM1. The description is as above. The gist of the method:
as §1

A further assay concerns A549-TUBA1B-RELA. The description is as above. The gist of the method:
as §1

The subject of the next assay is HepG2-ACTB-RAB5A. The assay is described as above. The essentials: as §1
A further assay concerns HepG2-CANX-COX4. The description is as above. The essentials:
as §1

A further assay deals with HepG2-GM130-SQSTM1. The assay is described as above. The essentials:
as §1

The test system of a further assay is HepG2-TUBA1B-RELA. The assay is described as above. The essentials: as §1
For the next assay, the system named is WPMY1-ACTB-RAB5A. The assay is described as above. The essentials:
as §1

For assay [3], the system named is WPMY1-CANX-COX4. Described as above. The essentials: as §1
For assay [4], the system named is WPMY1-GM130-SQSTM1. The description is as above. The gist of the method: as §1
For assay [5], the system named is WPMY1-TUBA1B-RELA. The assay is described as above. The essentials:
as §1

The test system of a further assay is A549-TP53BP1-CLTA. The assay is described as above. The essentials:
as §1

A further assay relates to HepG2-TP53BP1-CLTA. The description is as above. The gist of the method: as §1
The next assay deals with WPMY1-TP53BP1-CLTA. The assay is described as above. The essentials: as §1
Assay [6] deals with WPMY1-GM130-SQSTM1. Description: lowest phenotypically active concentration; higher = less potent. The essentials:
as §1

Regarding `O=S(c1ccccc1)c1ccc2nnnn2n1` (stereo not given), the “lowest phenotypically active concentration” value in the assay on WPMY1-CANX-COX4 [1] and in the assay with WPMY1-TUBA1B-RELA [2] was 9 µM throughout. Besides, the phenotypically active in the assay on A549-ACTB-RAB5A is 1 (active); in the assay with A549-CANX-COX4, 0 (inactive); in the assay with A549-GM130-SQSTM1, 0 (inactive); in the assay on A549-TUBA1B-RELA it was 0 (inactive); in the assay on HepG2-ACTB-RAB5A, 0 (inactive); with HepG2-CANX-COX4, 0 (inactive). The phenotypically active in the assay with HepG2-GM130-SQSTM1 was 0 (inactive); in the assay on HepG2-TUBA1B-RELA, 0 (inactive); in the assay on WPMY1-ACTB-RAB5A it was 0 (inactive); in the assay with WPMY1-CANX-COX4 [3], 1 (active); with WPMY1-GM130-SQSTM1 [4] it was 0 (inactive); with WPMY1-TUBA1B-RELA [5] it was 1 (active).
With `Nc1ccn([C@@H]2O[C@H](CO)[C@@H](O)[C@H]2O)c(=O)n1` [Cytidine], the phenotypically active in the assay with A549-CANX-COX4, with A549-TP53BP1-CLTA, in the assay with HepG2-ACTB-RAB5A, in the assay on HepG2-CANX-COX4, in the assay on HepG2-GM130-SQSTM1 and in the assay on HepG2-TP53BP1-CLTA was 0 (inactive) in each case. The phenotypically active in the assay on HepG2-TUBA1B-RELA, with WPMY1-ACTB-RAB5A, in the assay with WPMY1-CANX-COX4 [3], in the assay with WPMY1-GM130-SQSTM1 [4], in the assay with WPMY1-TP53BP1-CLTA and with WPMY1-TUBA1B-RELA [5] was 0 (inactive) each time.
With `Cc1ccc(C(=O)c2ccc(CC(=O)O)n2C)cc1` [tolmetin], the phenotypically active in the assay with A549-CANX-COX4, in the assay on A549-TP53BP1-CLTA, with HepG2-ACTB-RAB5A, in the assay on HepG2-CANX-COX4, in the assay on HepG2-GM130-SQSTM1 and in the assay with HepG2-TP53BP1-CLTA was 0 (inactive) in each case. Moreover, the phenotypically active with HepG2-TUBA1B-RELA, in the assay with WPMY1-ACTB-RAB5A, in the assay on WPMY1-CANX-COX4 [3], with WPMY1-GM130-SQSTM1 [4], in the assay with WPMY1-TP53BP1-CLTA and with WPMY1-TUBA1B-RELA [5] was 0 (inactive) in each case.
For the compound `COc1cc2nc(N3CCN(C(=O)c4ccco4)CC3)nc(N)c2cc1OC` [prazosin], the phenotypically active in the assay with A549-ACTB-RAB5A is 0 (inactive); with A549-CANX-COX4, 0 (inactive); with A549-GM130-SQSTM1, 0 (inactive); in the assay on A549-TUBA1B-RELA it was 0 (inactive); in the assay on HepG2-ACTB-RAB5A, 0 (inactive); with HepG2-CANX-COX4, 1 (active). For the same compound, the phenotypically active in the assay with HepG2-GM130-SQSTM1 was 0 (inactive); in the assay with HepG2-TUBA1B-RELA it was 1 (active); in the assay with WPMY1-ACTB-RAB5A, 0 (inactive); with WPMY1-CANX-COX4 [3], 0 (inactive); in the assay with WPMY1-GM130-SQSTM1 [4], 0 (inactive); in the assay on WPMY1-TUBA1B-RELA [5] it was 0 (inactive).
With `CCCc1nc2c(C)cc(-c3nc4ccccc4n3C)cc2n1Cc1ccc(-c2ccccc2C(=O)O)cc1` [telmisartan], the phenotypically active in the assay with A549-CANX-COX4, in the assay with A549-TP53BP1-CLTA, with HepG2-ACTB-RAB5A, in the assay on HepG2-CANX-COX4, with HepG2-GM130-SQSTM1 and in the assay with HepG2-TP53BP1-CLTA was 0 (inactive) each time. The phenotypically active in the assay on HepG2-TUBA1B-RELA, in the assay on WPMY1-ACTB-RAB5A, in the assay on WPMY1-CANX-COX4 [3], in the assay with WPMY1-GM130-SQSTM1 [4], in the assay with WPMY1-TP53BP1-CLTA and in the assay with WPMY1-TUBA1B-RELA [5] was 0 (inactive) each time.
`CC1(C)NC(=O)N(c2ccc([N+](=O)[O-])c(C(F)(F)F)c2)C1=O` [nilutamide]: the phenotypically active in the assay on A549-CANX-COX4, with A549-TP53BP1-CLTA, in the assay on HepG2-ACTB-RAB5A, in the assay with HepG2-CANX-COX4, in the assay on HepG2-GM130-SQSTM1 and in the assay on HepG2-TP53BP1-CLTA was 0 (inactive) throughout. The phenotypically active in the assay with HepG2-TUBA1B-RELA, with WPMY1-ACTB-RAB5A, with WPMY1-CANX-COX4 [3], in the assay on WPMY1-GM130-SQSTM1 [4], in the assay with WPMY1-TP53BP1-CLTA and in the assay with WPMY1-TUBA1B-RELA [5] was 0 (inactive) throughout.
`COC(=O)C1=C(C)NC(C)=C(C(=O)OC)C1c1ccccc1[N+](=O)[O-]` [nifedipine]: the “lowest phenotypically active concentration” value with WPMY1-GM130-SQSTM1 [6] stood at 9 µM. Moreover, the phenotypically active in the assay on A549-ACTB-RAB5A, with A549-CANX-COX4, in the assay on A549-GM130-SQSTM1, in the assay with A549-TP53BP1-CLTA, with A549-TUBA1B-RELA and in the assay with HepG2-ACTB-RAB5A was 0 (inactive) each time. Moreover, the phenotypically active in the assay with HepG2-CANX-COX4, in the assay with HepG2-GM130-SQSTM1, in the assay on HepG2-TP53BP1-CLTA, in the assay with HepG2-TUBA1B-RELA, with WPMY1-ACTB-RAB5A and in the assay with WPMY1-CANX-COX4 [3] was 0 (inactive) in each case. Also, the figures for the phenotypically active with WPMY1-GM130-SQSTM1 [4], with WPMY1-TP53BP1-CLTA and in the assay with WPMY1-TUBA1B-RELA [5] were 1 (active), 0 (inactive) and 0 (inactive), respectively.
